According to PubChem BioAssay (Tox21):
Records with an inconclusive call do not appear. Calls of active or inactive are those of the source. Unless noted, calls follow the shape of the dose curve; as a rule, active = well fitted curve in the direction sought with a large enough effect in the repeat runs; inconclusive = weak or mixed curves; inactive = no such curve, though single readings can be large; an effect the other way counts as inactive or inconclusive.

What was measured:
[1] = qHTS assay to identify small molecule agonists of the vitamin D receptor (VDR) signaling pathway - cell viability counter screen (AID 743224); also: series mostly up to about 63 µM; nearly all actives have a fitted effect of over 50% in size
In short: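 Plated VDR-bla cells (4 h, 37C) received compound, incubated 16 h, then LiveBLAzer substrate 2 h RT; CellTiter-Glo added afterwards, luminescence read at 30 min.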

[2] = qHTS assay to identify small molecule antagonists of the vitamin D receptor (VDR) signaling pathway - cell viability counter screen (AID 743225); also: nearly all actives have a fitted effect of over 50% in size
In short: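 Same-well multiplex: following 16 h treatment of HEK 293T cells carrying a UAS-driven beta-lactamase reporter with compound and agonist (3 nM final), and a 2 h FRET substrate step, CellTiter-Glo was added and luminescence read after 30 min.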

[3] = qHTS assay to identify small molecule agonists of the NFkB signaling pathway - cell viability counter screen (AID 1159515; calls by dose curve; also: series mostly up to about 61 µM; nearly all actives have a fitted effect of over 55% in size)
In short: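 Using the same wells as the NFkB reporter read, ME-180 NFkB-bla cells given compounds for 5 hr were assessed for viability via CellTiter-Glo, with luminescence taken after a 30 min room-temperature incubation.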

[4] = qHTS assay to identify small molecule agonists of the endoplasmic reticulum stress response signaling pathway (AID 1159516; active = well fitted activation curve with a large enough effect in the signal ratio in the repeat runs, not every such curve was filed as active; the % refers to the signal ratio)
In short: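 An ESRE-bla HeLa cell assay: compounds were pin-transferred from DMSO onto overnight-plated cells and left 5 hr at 37 C. Substrate was then loaded for 2 hr at room temperature before reading fluorescence at 460 nm and 530 nm.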

[5] = qHTS assay to identify small molecule agonists of the endoplasmic reticulum stress response signaling pathway - cell viability counter screen (AID 1159517; calls by dose curve;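 also: HeLa cells carrying an ER stress response element beta-lactamase reporter; series mostly up to about 61 µM; nearly all actives have a fitted effect of over 50% in size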)
In short: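 Luminescence readout: CellTiter-Glo, 30 min RT, same wells as the ESRE-bla reporter read. HeLa ESRE-bla, 1,500 cells/well, o/n 37 C; cpd 5 hr 37 C/5% CO2.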

[6] = qHTS assay to identify small molecule antagonists of the retinoid-related orphan receptor gamma (ROR-gamma) signaling pathway - cell viability counter screen (AID 1159520); also: nearly all actives have a fitted effect of over 50% in size
In short: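 Tet-on ROR gamma CHO cells (1,000/well) were plated 4 hr, given compounds in DMSO for 2 hr at 37 C, then induced with 1 uM final doxycycline for 16 hr. Viability was read as ATP by CellTiter-Glo luminescence after 30 min.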

[7] = target: Nuclear receptor ROR-gamma (Homo sapiens) (UniProt P51449); assay: qHTS assay to identify small molecule antagonists of the retinoid-related orphan receptor gamma (ROR-gamma) signaling pathway (AID 1159521)
In short: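 Inducible-expression reporter assay: doxycycline (1 uM final) switched on RORγ in CHO cells bearing a ROR response element-luciferase construct, with test compounds present from 2 h beforehand. Decreased luminescence after 16 h defined antagonist activity.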

[8] = qHTS assay to identify small molecule agonists of the AP-1 signaling pathway - cell viability counter screen (AID 1159525; calls by dose curve; also: nearly all actives have a fitted effect of over 55% in size)
In short: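 ME-180 AP-1-bla, 2500 cells/well, Opti-MEM + 0.5% dialyzed FBS; overnight 37 °C; cpd 15-pt titration, 5 h 37 °C; CellTiter-Glo 30 min RT; luminescence read; normalised to TOAB and DMSO controls.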

[9] = qHTS assay to identify small molecule agonists of the AP-1 signaling pathway (AID 1159526; calls by dose curve)
[10] = target: Retinoic acid receptor RXR-alpha (Homo sapiens) (UniProt P19793); assay: qHTS assay to identify small molecule agonists of the RXR signaling pathway (AID 1159527; calls by dose curve; also: nearly all actives have a fitted effect of over 35% in size)
In short: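 Compounds in DMSO were added to RXR-alpha-UAS-bla HEK 293T cells kept in 2% charcoal-stripped serum, and incubated 16 hr at 37 C with 5% CO2. Reporter signal came from a 2 hr B/G FRET substrate step.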

[11] = qHTS assay to identify small molecule antagonists of the retinoid acid receptor (RAR) signaling pathway - cell viability counter screen (AID 1159551); also: nearly all actives have a fitted effect of over 35% in size
In short: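 Retinol-stimulated (1 uM final) C3RL4 cells, compound 6 h, 37 C; readout CellTiter-Glo luminescence (ATP) after 30 min RT incubation.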

[12] = qHTS assay to identify small molecule antagonists of the retinoic acid receptor (RAR) signaling pathway (AID 1159552; also: nearly all actives have a fitted effect of over 50% in size)
In short: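 Antagonism of retinol-induced RARE reporter activity was measured in C3RL4 cells. Exposure to compounds and 1 uM final retinol lasted 6 hr at 37 C, with luminescence as endpoint.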

[13] = qHTS assay to identify small molecule agonists of the retinoic acid receptor (RAR) signaling pathway (AID 1159553)
In short: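 Reporter readout comes from luciferase under RARE control in C3RL4 cells; compound exposure lasts 6 hr at 37 C in 5% CO2, and luminescence is recorded following a 30 min room-temperature incubation with reagent.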

[14] = qHTS assay to identify small molecule antagonists of the estrogen related receptor (ERR) signaling pathway from Tox21 library - cell viability counter screen (AID 1224834); also: nearly all actives have a fitted effect of over 30% in size
In short: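 After 17.5 h of compound exposure at 37 C, ERR cells are incubated with CellTiter-Fluor for 30 min and fluorescence intensity serves as the viability measure.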

[15] = target: Luciferin 4-monooxygenase (Photinus pyralis) (UniProt P08659); assay: qHTS assay to identify small molecule inhibitors of firefly luciferase (AID 1224835); also: series mostly up to about 120 µM; nearly all actives have a fitted effect of over 25% in size
In short: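 Quantitative HTS format; KM concentrations of both substrates. Purified P. pyralis FLuc activity quantified from luminescence images.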

[16] = qHTS assay to identify small molecule agonists of the constitutive androstane receptor (CAR) signaling pathway - cell viability counter screen (AID 1224836); also: series mostly up to about 92 µM; nearly all actives have a fitted effect of over 45% in size
In short: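 Double-stable HepG2 hepatoma cells (hCAR plus CYP2B6-2.2kb) are treated for 23 h at 37 C with test compounds in 15-point concentration series. PK11195 at 0.75 uM final is co-added. Cell viability is quantified by CellTiter-Fluor.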

[17] = qHTS assay to identify small molecule antagonists of the constitutive androstane receptor (CAR) signaling pathway - cell viability counter screen (AID 1224837); also: series mostly up to about 92 µM; nearly all actives have a fitted effect of over 45% in size
In short: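 Counter screen run in HepG2-CYP2B6-hCAR cells: 4 hr settle, compound titration (15 concentrations) with 50 nM CITCO, 23 hr at 37 C/5% CO2, CellTiter-Fluor fluorescence.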

[18] = target: Nuclear receptor subfamily 1 group I member 3 (Homo sapiens) (UniProt Q14994); assay: qHTS assay to identify small molecule antagonists of the constitutive androstane receptor (CAR) signaling pathway (AID 1224838);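 also: HepG2 cells stably expressing hCAR with CYP2B6 luciferase reporter stimulated by CITCO; nearly all actives have a fitted effect of over 40% in size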
In short: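 Cell line: HepG2 double-stable for hCAR and CYP2B6-2.2kb reporter. Agonist: CITCO, 50 nM final. Compounds: 15 concentrations, 24 h, 37 C. Detection: ONE-Glo luminescence.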

[19] = target: Nuclear receptor subfamily 1 group I member 3 (Homo sapiens) (UniProt Q14994); assay: qHTS assay to identify small molecule agonists of the constitutive androstane receptor (CAR) signaling pathway (AID 1224839);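 also: HepG2 cells stably carrying human CAR and a CYP2B6 luciferase reporter; series mostly up to about 92 µM; nearly all actives have a fitted effect of over 15% in size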
In short: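 Readout: firefly luciferase luminescence via ONE-Glo. System: HepG2 double-stable for hCAR and CYP2B6-2.2kb. Conditions: 15-point compound titration, PK11195 at 0.75 uM final, 24 h incubation.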

[20] = qHTS assay to identify small molecule agonists of the RXR signaling pathway - cell viability counter screen (AID 1159529)
In short: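 Counter screen: CellTiter-Glo luminescence. Cells: RXR-alpha-UAS-bla HEK 293T. Medium: 2% charcoal-stripped FBS. Treatment: 16 h, 37 C. Reagent incubation: 30 min, RT.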

Measured: Potency

Retinoic acid receptor RXR-alpha (Homo sapiens), sequence (P19793 whole entry, looked up): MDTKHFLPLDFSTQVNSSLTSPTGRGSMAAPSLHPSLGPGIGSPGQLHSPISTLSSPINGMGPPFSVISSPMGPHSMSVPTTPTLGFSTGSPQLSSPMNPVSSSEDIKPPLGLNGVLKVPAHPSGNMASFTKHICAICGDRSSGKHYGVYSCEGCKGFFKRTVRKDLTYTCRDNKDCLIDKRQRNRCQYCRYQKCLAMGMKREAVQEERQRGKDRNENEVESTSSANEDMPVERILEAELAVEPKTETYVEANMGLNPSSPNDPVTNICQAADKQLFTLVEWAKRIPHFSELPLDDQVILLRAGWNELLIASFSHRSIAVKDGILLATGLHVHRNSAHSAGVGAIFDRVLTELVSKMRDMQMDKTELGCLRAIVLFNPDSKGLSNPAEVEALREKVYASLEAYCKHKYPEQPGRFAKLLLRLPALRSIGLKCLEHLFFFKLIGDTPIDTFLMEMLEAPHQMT
Nuclear receptor subfamily 1 group I member 3 (Homo sapiens), sequence (Q14994 whole entry, looked up): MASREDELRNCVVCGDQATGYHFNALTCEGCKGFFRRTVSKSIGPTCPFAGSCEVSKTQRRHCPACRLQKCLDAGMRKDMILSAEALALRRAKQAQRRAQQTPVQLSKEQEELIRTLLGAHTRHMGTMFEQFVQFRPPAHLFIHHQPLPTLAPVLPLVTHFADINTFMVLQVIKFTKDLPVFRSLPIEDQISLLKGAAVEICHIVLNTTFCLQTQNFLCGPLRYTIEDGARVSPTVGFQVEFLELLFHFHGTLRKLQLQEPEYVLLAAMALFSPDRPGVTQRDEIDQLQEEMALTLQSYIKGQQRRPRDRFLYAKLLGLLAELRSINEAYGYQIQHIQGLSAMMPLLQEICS
Luciferin 4-monooxygenase (Photinus pyralis), sequence (P08659 whole entry, looked up): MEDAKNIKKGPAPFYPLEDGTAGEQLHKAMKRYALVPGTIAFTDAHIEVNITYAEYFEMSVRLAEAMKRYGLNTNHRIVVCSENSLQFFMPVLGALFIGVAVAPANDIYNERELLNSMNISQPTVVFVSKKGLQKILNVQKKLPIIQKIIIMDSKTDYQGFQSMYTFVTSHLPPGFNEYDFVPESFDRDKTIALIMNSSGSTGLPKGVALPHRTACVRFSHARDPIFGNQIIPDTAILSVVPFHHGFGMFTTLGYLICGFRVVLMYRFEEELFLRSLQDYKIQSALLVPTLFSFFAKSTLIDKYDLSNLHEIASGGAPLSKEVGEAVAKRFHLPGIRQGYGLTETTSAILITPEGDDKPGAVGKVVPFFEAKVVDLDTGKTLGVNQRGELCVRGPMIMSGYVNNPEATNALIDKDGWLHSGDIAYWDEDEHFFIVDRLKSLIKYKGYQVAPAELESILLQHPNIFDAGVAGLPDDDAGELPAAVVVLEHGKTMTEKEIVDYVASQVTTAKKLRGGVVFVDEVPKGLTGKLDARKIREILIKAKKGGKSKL

CCCCCCCCS(=O)(=O)O
not listed: [20]
inactive: all other assays above

CC(=O)Nc1ccc(S(=O)(=O)Nc2cc(C)on2)cc1
not listed: [14] | [18] | [19]
inactive: all other assays above

CCCCN1C(=O)c2ccccc2C1=O
not listed: [17]
inactive: all other assays above

NNC(=O)CCCCC(=O)NN
not listed: [17] | [18]
inactive: all other assays above

O=C(O)P(=O)(O)O
not listed: [14]
inactive: all other assays above

Cc1ccc2cccnc2c1
not listed: [2] | [14] | [17]
inactive: all other assays above

C/C(Cl)=C/CCl
not listed: [20]
inactive: all other assays above

CC(C)(Sc1cc(C(C)(C)C)c(O)c(C(C)(C)C)c1)Sc1cc(C(C)(C)C)c(O)c(C(C)(C)C)c1
not listed: [17] | [18] | [19]
inactive: all other assays above

CCC(=O)OCCOc1ccccc1
not listed: [17] | [18] | [19]
inactive: all other assays above

C/C=C(\C)C=O
not listed: [14] | [18] | [19]
inactive: all other assays above

CC/C=C\CCCCCCCCCCOC(C)=O
not listed: [2] | [20]
inactive: all other assays above

CCCc1ncc(C(=O)O)s1
not listed: [18] | [20]
inactive: all other assays above

C=CC(=O)CC
not listed: [17] | [18] | [19]
inactive: all other assays above

C=CC(C)(CCC=C(C)C)OC(=O)C(C)C (configuration not stated)
not listed: [2] | [14] | [18] | [19]
inactive: all other assays above

CC(C)(O)c1ccc(C(C)(C)O)cc1
not listed: [14]
inactive: all other assays above
